Drawing on PubChem BioAssay AID651658 (Broad Institute, 2012), this text covers activity (Tm shift, normalised) for 48 molecules.

Out of some 340,000 compounds screened, about 5,100 (1.5%) were called active. The full list was thinned out, with actives kept by preference. Unmarked numbers belong to inactive results.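 Rule for the calls: active = mean Tm shift, scaled 0 neutral to 100 positive control, at about 1.3% or above, every replicate too (limit read from the data); inconclusive = no clear call, values can overlap the other calls; inactive = the rest.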

In this assay the target is Fibroblast growth factor 22 (Homo sapiens) (UniProt Q9HCT0). Description: FGF22 ligand-induced thermal stabilization – biophysical, thermal shift, single point, FGF22 synaptogenesis inhibitor project, primary screen (AID 651658). The settings on record: recombinant FGF22 thermal shift, SYPRO orange fluorescence; at 9.99 µM; active compounds read high; percent of sucrose octasulfate shift, DMSO zero.
Fibroblast growth factor 22 (Homo sapiens), sequence (Q9HCT0 whole entry, looked up): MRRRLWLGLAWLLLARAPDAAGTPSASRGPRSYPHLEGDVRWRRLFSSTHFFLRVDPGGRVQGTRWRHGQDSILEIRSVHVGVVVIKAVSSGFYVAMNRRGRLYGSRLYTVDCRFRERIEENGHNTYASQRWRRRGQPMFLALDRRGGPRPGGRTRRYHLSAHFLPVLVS
Consider `CC(NCC(=O)Nc1cc(Cl)cc(Cl)c1)c1ccccc1` (stereo not drawn), for which the activity (Tm shift, normalised) was -0.134%.
Regarding `c1cc(-c2ccc3[nH]ccc3c2)n2ccnc2c1`, the activity (Tm shift, normalised) is 43.4% (active).
Regarding `C[C@@H](O)C#Cc1ccc([C@H]2[C@H](CO)N3CCCCN(C(=O)c4ccc(F)cc4)C[C@@H]23)cc1`, the activity (Tm shift, normalised) was 0.261%.
In the case of `COc1ccccc1/C=N/N1CCN(Cc2ccccc2Cl)CC1`, the activity (Tm shift, normalised) was -0.025%.
With `CCCNC(=O)N1C[C@@H](O)COC[C@H]2O[C@H](CC(=O)NCCCN3CCOCC3)CC[C@@H]21`, the activity (Tm shift, normalised) is -0.348%.
As for `CCOc1ccc(NC(=O)CSc2nc3c(c(=O)n2-c2ccccc2OC)SCC3)cc1`, the activity (Tm shift, normalised) was -0.136%.
For `O=C(Nn1cnnc1)c1ccc([N+](=O)[O-])cc1`, the activity (Tm shift, normalised) is 42.7%.
`Cc1nn(-c2ccccc2)c(Cl)c1/C=C/C(=O)c1ccc(O)cc1`: the activity (Tm shift, normalised) is -0.458%.
Regarding `COc1ccccc1-c1cnc2c(c1)C(=O)N([C@@H](C)CO)C[C@H](C)[C@H](CN(C)C(=O)c1ccncc1)O2`, the activity (Tm shift, normalised) was 0.396%.
In the case of `CCCC#Cc1ccc([C@H]2[C@H]3CN(C(=O)Nc4cccc(F)c4)CC(=O)N3[C@H]2CO)cc1`, the activity (Tm shift, normalised) was 0.366%.
Take `O=C(COC(=O)c1ccc(O)cc1O)NNC(=O)c1cccs1`: the activity (Tm shift, normalised) is 0.153%.
As for `CCCCCOc1ccc(CSC2=NCCN2)cc1[N+](=O)[O-]`, the activity (Tm shift, normalised) was 43.9% (active).
For the molecule `COc1cccc(S(=O)(=O)N(C)C[C@@H]2Oc3cc(C4=CCCCC4)ccc3S(=O)(=O)N([C@H](C)CO)C[C@H]2C)c1`, the activity (Tm shift, normalised) was 0.057%.
With `CO[C@H]1CC[C@@H]2CCOc3c(C#N)cccc3C(=O)N(C)CCCC(=O)N(C)C[C@@H]1O2`, the activity (Tm shift, normalised) is 0.064%.
The result for `CCC(=O)N1[C@H](C(=O)OC)[C@@H](CO)[C@@H]2Cn3c(ccc(-c4cccc(F)c4)c3=O)[C@@H]21` reads 0.191%; that for `O=C(Nc1ccccc1F)N1[C@H](CO)[C@H]2c3ccccc3NC[C@H]21`, 1.7% (active); that for `CO[C@H]1CN(C)C(=O)c2cc(NC(=O)C3CCC3)ccc2OC[C@H](C)N(Cc2nccs2)C[C@H]1C`, -0.288%.
For `Cc1cc(C)cc(NC(=O)C2CCCN(S(=O)(=O)c3ccc4[nH]c(=O)ccc4c3)C2)c1` (stereo not drawn), the activity (Tm shift, normalised) was -0.297%.
For `O=C(C[C@@H]1C[C@H]2c3cc(NC(=O)Nc4ccccc4F)ccc3O[C@H]2[C@@H](CO)O1)NC1CCCCC1`, the activity (Tm shift, normalised) is 0.159%.
Turning to `CCN(CC)C(=O)C(=O)Nc1cccc(Br)c1`, the activity (Tm shift, normalised) was 43.2% (active).
With `COc1ccc(C(=O)COC(=O)c2c(C)noc2C)cc1Cl`, the activity (Tm shift, normalised) is 44% (active).
In the case of `COc1ccc(S(=O)(=O)Nc2ccc3c(c2)C(=O)N([C@@H](C)CO)C[C@H](C)[C@@H](CN(C)C(=O)Nc2ccc4c(c2)OCO4)OCCCC[C@@H](C)O3)cc1`, the activity (Tm shift, normalised) is 0.801%.
Regarding `CO[C@@H]1CN(C)C(=O)c2ccc(NS(C)(=O)=O)cc2OC[C@H](C)N(C(=O)C2CC2)C[C@H]1C`, the activity (Tm shift, normalised) was -0.096%.
`O=C(Nc1cccc(F)c1)NC1CCCCCCC1`: the activity (Tm shift, normalised) is 0.32%.
`C[C@H](CO)N1C[C@H](C)[C@@H](CN(C)C(=O)Cc2ccncc2)Oc2ncc(C3=CCCCC3)cc2C1=O`: the activity (Tm shift, normalised) was 0.188%.
Regarding `C/C(=N/OC(=O)c1ccc(Br)cc1)c1ccc(C)cc1`, the activity (Tm shift, normalised) was 0.152%.
With `C[C@H](CO)N1C[C@H](C)[C@@H](CN(C)CC2CCCCC2)Oc2ccc(NC(=O)Cn3cnnn3)cc2CC1=O`, the activity (Tm shift, normalised) is -0.448%.
Turning to `CN1C(=O)c2cc(NC(=O)c3cccc(F)c3)ccc2OC[C@@H]2O[C@H](CC(=O)N3CCc4ccccc4C3)CC[C@@H]21`, the activity (Tm shift, normalised) was 1.53% (active).
`O=C(Nc1nnc(-c2ccccc2F)s1)c1ccccc1F`: the activity (Tm shift, normalised) was 2.31% (active).
`CO[C@@H]1CN(C)C(=O)c2cc(NC(=O)CC(F)(F)F)ccc2OC[C@H](C)N(S(=O)(=O)c2cn(C)cn2)C[C@H]1C`: the activity (Tm shift, normalised) is -0.268%.
On to `COc1ccc(S(=O)(=O)N(C)C[C@H]2OCCCC[C@H](C)Oc3ccc(NC(=O)CCC(F)(F)F)cc3C(=O)N([C@@H](C)CO)C[C@@H]2C)cc1`, for which the activity (Tm shift, normalised) was 0.44%.
With `CCC(=O)N1C[C@@H](C)[C@@H](OC)CN(C)C(=O)c2ccc(NC(=O)C3CCCCC3)cc2OC[C@H]1C`, the activity (Tm shift, normalised) was 0.107%.
The result for `O=C(Nc1ccccc1)Nc1nnc(COc2ccccc2F)s1` reads 0.184%; that for `C[C@@H]1CN([C@@H](C)CO)S(=O)(=O)c2ccc(-c3ccncc3)cc2O[C@@H]1CN(C)C(=O)Nc1ccc(F)cc1`, 1.27% (active).
With `CCN1CCN(C(=O)CSc2ccc(C)cc2)CC1`, the activity (Tm shift, normalised) was -0.037%.
`C[C@H](CO)N1C[C@H](C)[C@H](CN(C)S(=O)(=O)c2cccs2)Oc2c(NC(=O)Nc3ccc4c(c3)OCO4)cccc2C1=O`: the activity (Tm shift, normalised) was -0.125%.
The value for `CS(=O)(=O)N1CC(=O)N2[C@@H](CO)[C@@H](c3ccc(C#CCC4CCCC4)cc3)[C@@H]2C1` was -0.002%; that for `C[C@@H]1CN([C@H](C)CO)C(=O)c2cc(-c3cccc(C(=O)N(C)C)c3)cnc2O[C@H]1CN(C)S(=O)(=O)c1ccc(F)cc1` was -0.014%.
The result for `O=C(/C=C/c1c(F)cccc1Cl)Nc1nn[nH]n1` reads 43.2% (active).
Take `CCCNC(=O)C[C@@H]1CC[C@H]2[C@@H](COC[C@@H](O)CN2Cc2ccccc2F)O1`: the activity (Tm shift, normalised) is 0.109%.
For the molecule `CCC(=O)N1C[C@@H](C)[C@H](OC)CN(C)C(=O)c2ccc(NC(=O)c3ccc(F)cc3)cc2OC[C@@H]1C`, the activity (Tm shift, normalised) was -0.101%.
Consider `O=[N+]([O-])c1ccc(C=NN=Cc2ccc([N+](=O)[O-])cc2)cc1`, for which the activity (Tm shift, normalised) is 0%.
On to `C[C@@H]1CN([C@H](C)CO)C(=O)c2cc(NC(=O)C3CCCCC3)ccc2O[C@H]1CN(C)C(=O)Nc1ccccc1`, for which the activity (Tm shift, normalised) was -0.036%.
The value for `CN(C)CC(=O)N1CCCCN2[C@@H](CO)[C@H](c3ccc(-c4cccnc4)cc3)[C@@H]2C1` was 0.193%; that for `O=C(Nc1cccc2ccccc12)c1[nH]c(-c2ccccc2)c2c1C(=O)N(C1CC1)C2=O` was -0.298%.
Consider `Cc1ccc(OCCCC(=O)Nc2ccc(S(=O)(=O)Nc3cc(C)nc(C)n3)cc2)cc1`, for which the activity (Tm shift, normalised) was -0.115%.
`CCOc1ccc(NC(=O)COc2ccc(C(=O)NC3CCCc4ccccc43)cc2OC)cc1` (stereo not drawn): the activity (Tm shift, normalised) was 0.171%.
Take `CN1c2ccc(-c3ccccc3F)cc2[C@@H]2[C@@H](CCN2C(=O)CN2CCOCC2)[C@H]1CO`: the activity (Tm shift, normalised) is -0.099%.
